Results on 94 compounds are retold here after PubChem BioAssay AID1851 (National Center for Advancing Translational Sciences (NCATS), 2009).

Screen size: about 16,000 compounds; about 5,800 (36%) were called active. Not shown: some 23% with an inconclusive outcome. The list shows a part of the results. Values without a mark were called inactive. Calls come from the whole dose curve; as a rule, active = well fitted curve in the direction sought with a large enough effect; inconclusive = small, poorly fitted or top-dose-only effect, or effect the other way; inactive = no such curve, though single readings can be large or run the other way.

In general, AC50 refers to the concentration giving half of the maximal activity seen.
% is set by controls: 0 for no effect and ±100 for the full control effect.

The target in the assay is Cytochrome P450 2C19 (Homo sapiens) (UniProt P33261). As to the kind of experiment: Cytochrome panel assay with activity outcomes. To be noted: recombinant CYP, pro-luciferin dealkylation, luminescence, p450-cyp2c19; series mostly up to 57.1 µM; activity, negative = inhibition: at the top concentration.
Sequence of Cytochrome P450 2C19 (Homo sapiens) (P33261 whole entry, looked up): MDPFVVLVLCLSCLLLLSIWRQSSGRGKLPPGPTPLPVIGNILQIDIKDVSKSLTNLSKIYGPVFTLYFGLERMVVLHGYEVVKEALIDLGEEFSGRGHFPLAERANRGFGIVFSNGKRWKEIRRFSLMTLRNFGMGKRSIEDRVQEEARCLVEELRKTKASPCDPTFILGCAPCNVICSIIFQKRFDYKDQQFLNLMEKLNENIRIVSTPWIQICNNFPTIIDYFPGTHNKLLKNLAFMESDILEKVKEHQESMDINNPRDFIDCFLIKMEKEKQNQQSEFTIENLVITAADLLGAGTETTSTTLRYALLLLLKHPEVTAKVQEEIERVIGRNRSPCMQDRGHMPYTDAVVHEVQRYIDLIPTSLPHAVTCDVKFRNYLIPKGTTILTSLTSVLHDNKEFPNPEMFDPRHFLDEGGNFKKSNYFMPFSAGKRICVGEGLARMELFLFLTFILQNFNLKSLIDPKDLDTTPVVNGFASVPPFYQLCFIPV
With `Cc1cc2nc3[nH]c4c(Cl)cc(Cl)cc4c3nc2cc1C`, the activity, negative = inhibition is 32.6% [at 11.4 µM].
Still for that read-out and setting: under `C[C@@H](CNC(N)=O)NC(N)=O` stands 25.4% [at 11.4 µM]; under `O=[N+]([O-])c1ccc2c(c1)Cc1cc(N=Cc3ccc4c(c3)OCO4)ccc1-2`, -19.5% [at 11.4 µM].
For the compound `O=C(N/N=C/c1ccc(O)cc1)c1ccc(COc2cc(Cl)ccc2Cl)o1`, the AC50 is 4.47 µM (active).
Turning to `OCCN(Cc1ccccc1)Cc1cccc(Cl)c1Cl`, the AC50 is 0.282 µM (active).
Turning to `Cc1ccc(-n2cc(C(=O)c3ccc4ccccc4c3O)cn2)cc1`, the “activity, negative = inhibition” value is -25%.
`CC1(CCC(=O)OC2CCCCC2)OCCO1`: the “activity, negative = inhibition” value is -35.8% [at 11.4 µM].
`Nc1ccc(S(=O)(=O)Nc2ncccn2)cc1`: the “activity, negative = inhibition” value was 25.6% [at 25.6 µM].
With `CC1CCN(C(=O)C2CCN(S(=O)(=O)c3cccc4nonc34)CC2)CC1`, the AC50 is 11.2 µM (active).
`CCCCN(CC)S(=O)(=O)c1ccc(C(=O)Nc2nnc(CSC)o2)cc1`: the “activity, negative = inhibition” value is -8.71%.
On to `CN(C)c1ncc2nc(-c3cccc(C#N)c3)c(=O)n(C[C@H]3CCCO3)c2n1`, for which the “activity, negative = inhibition” value is 18.9%.
With `COc1ccccc1CN1CC[C@@]2(CCCN(C(=O)c3c(C)noc3C)C2)C1`, the “activity, negative = inhibition” value is -31.8%.
With `CCOC(=O)/C(C#N)=C1/SC(CC)C(=O)N1c1ccc(Br)cc1` (centres undefined), the AC50 was 1.58 µM (active).
Turning to `CCOC(=O)/C(C#N)=C1/C=CN(C)C=N1`, the “activity, negative = inhibition” value is 10.6%.
On to `CC(C)OCCCn1c(=S)[nH]c2ncccc2c1=O`, for which the AC50 is 14.1 µM (active).
Consider `Cn1c(=O)c2[nH]c(SCc3ccccn3)nc2n(C)c1=S`, for which the activity, negative = inhibition is 29.1% [at 11.4 µM].
For the compound `COCCNC(=O)COC(=O)/C=C/c1cnc2ccccc2n1`, the AC50 is 22.4 µM (active).
As for `CC(C)(C)CC(C)(C)c1cc(O)c(O)c(CN2CCCCC2)c1`, the activity, negative = inhibition was -5.03% [at 11.4 µM].
Consider `O=C1C=C(Nc2ccc(Cl)cc2)CC(c2ccc(Cl)cc2)C1` (centres undefined), for which the AC50 was 1.58 µM (active).
Same read-out and setting: as for `Cn1c(/C=C/c2ccc([N+](=O)[O-])o2)nc2ccccc2c1=O`, the figure is 14.1 µM (active).
Take `O=C1O[C@H](CN2CCOCC2)CN1/N=C\c1ccc([N+](=O)[O-])o1`: the “activity, negative = inhibition” value is 8.96% [at 25.6 µM].
`O=C1[C@H]2[C@H]3[C@H](O)[C@H](O)C/C(=N/OC[C@@H](O)COCc4ccco4)[C@H]3CC[C@@H]2C(=O)N1C1CCCCC1`: the activity, negative = inhibition was -5.34% [at 11.4 µM].
On the same count and under the same terms, under `Cc1nn(C)c(C(=O)NNC(=S)Nc2ccc(Cl)cc2)c1[N+](=O)[O-]` stands -9.31%.
As to `COCCn1c(=O)c(-c2ccc(F)cc2)nc2cnc(Oc3ccccc3)nc21`, the “activity, negative = inhibition” value is -37.8%.
Turning to `C[C@@H](C(=O)Nc1ccc2ccccc2c1)[C@H]1C[C@]1(C)[C@H](NC(=O)OCc1ccccc1)c1ccccc1`, the AC50 is 1 µM (active).
With `COc1cc(C=O)ccc1OCCCOc1ccccc1C(=O)O`, the “activity, negative = inhibition” value was -6.37%.
Turning to `Cc1c(C(=O)Nc2ccc(OCc3ccccc3)cc2)cccc1[N+](=O)[O-]`, the “activity, negative = inhibition” value was 42.2%.
For `O=C(Nc1ccccc1)N1CCSc2cc(Cl)ccc21`, the AC50 is 0.794 µM (active).
`Cc1cccc(CNc2nc(-c3ccc4c(c3)OCO4)nc3ccccc23)c1`: the concentration at half-maximal activity (AC50) is 3.16 µM (active).
Regarding `CC(C)c1cc(CN(C)C)c(O)c(C(C)(C)C)c1`, the activity, negative = inhibition was -2.3% [at 11.4 µM].
In the case of `C=CCNC(=O)/C(=C\C=C\c1ccccc1)NC(=O)c1ccc(OCCCC)cc1`, the AC50 was 14.1 µM (active).
As for `C[n+]1cc(-c2ccccc2)n2c1CCCCC2`, the “activity, negative = inhibition” value was -27%.
On to `O=C(N/C(=C\c1cccnc1)C(=O)N1CCOCC1)c1cccc(Br)c1`, for which the “activity, negative = inhibition” value is -4.28%.
On to `Cn1c(-c2ccccc2)cnc1N`, for which the “activity, negative = inhibition” value is -26.7%.
For the compound `CC(C)(C)CNCCO`, the activity, negative = inhibition is 7.05% [at 11.4 µM].
Take `CN(C)c1ccc(-c2noc(C3CCN(S(=O)(=O)c4cccc(C(=O)O)c4)CC3)n2)cc1`: the “activity, negative = inhibition” value is -27.6%.
Regarding `CS(=O)(=O)Nc1cccc(-c2ccc3ncnc(NCc4cccnc4)c3c2)c1`, the AC50 was 0.0501 µM (active).
For the compound `CCc1ccc(/C=C\C(=O)N2CCc3ccccc3C2)cc1`, the AC50 is 4.47 µM (active).
For `C/C(CCC(=O)OC[C@@H]1O[C@H](C#Cc2ccccc2)C=C[C@@H]1Oc1ccc(C)cc1)=N/O[C@@H](C)c1cn([C@H](CO)Cc2ccccc2)nn1`, the AC50 is 3.98 µM (active).
For `COc1cccc(OC)c1OCCCN1CCOCC1`, the “activity, negative = inhibition” value was -65%.
Consider `COC(=O)N1CCC2(CC1)CN(C(=O)Nc1ccc(OC)cc1)C2`, for which the “activity, negative = inhibition” value is 3.06%.
As to `O=C1/C(=C\c2ccccn2)SC(=S)N1Nc1ncc(C(F)(F)F)cc1Cl`, the AC50 is 7.94 µM (active).
Regarding `[O-][n+]1c(CN2CCCCC2)nc2cccc3c2c1-c1ccccc1-3`, the activity, negative = inhibition is 9.09% [at 11.4 µM].
Still for that read-out and setting: under `COc1ccccc1CN1CCCC2(CCN(C(=O)c3c(C)noc3C)CC2)C1` stands -37.8%.
As to `CCN(CC)c1ccc(C(=O)OCc2cc(=O)oc3cc(O)ccc23)cc1`, the AC50 was 0.355 µM (active).
For the compound `Cc1c(Br)cc(C(=O)NC2CCCCC2)c(C)c1C`, the AC50 was 14.1 µM (active).
Turning to `O=C(CSc1nc2ccc([N+](=O)[O-])cc2s1)c1ccc2ccccc2c1`, the activity, negative = inhibition is -43.1% [at 11.4 µM].
Regarding `Cn1c(=O)c(-c2cccs2)nc2cnc(N3CCNCC3)nc21`, the “activity, negative = inhibition” value was -20.8%.
With `CN(C)CCCn1cc(C2=C(c3c[nH]c4ccccc34)C(=O)NC2=O)c2ccccc21`, the “activity, negative = inhibition” value was -39.8%.
In the case of `c1ccc2c(CN3CCN(Cc4c[nH]c5ccccc45)CC3)c[nH]c2c1`, the activity, negative = inhibition was 1.09% [at 11.4 µM].
Take `COc1cccc([C@H](O)Cn2cc(-c3ccc(CON=C(C)C)cc3)nn2)c1`: the activity, negative = inhibition is 6.04% [at 11.4 µM].
As to `O=C(O)[C@H](/C=C\c1ccccc1)c1ccccc1`, the “activity, negative = inhibition” value is -22.1% [at 11.4 µM].
With `O=C(c1cccc(C(F)(F)F)c1)N1CCC(O)(CS(=O)(=O)Cc2ccccc2)CC1`, the AC50 is 22.4 µM (active).
With `Cc1cnc(CNc2nc(-c3cccnc3)nc3ccccc23)cn1`, the “activity, negative = inhibition” value was -29.8%.
`COc1cccc(C(=O)N(C)c2nnc(-c3ccncc3)s2)c1`: the AC50 was 0.0501 µM (active).
In the case of `CCN1C(=O)CC(N2CCN(CC(=O)NC(C)C)CC2)C1=O` (centres undefined), the “activity, negative = inhibition” value is -9.22%.
On to `Clc1ccc(CSC2=NCCN2)cc1Cl`, for which the “activity, negative = inhibition” value was -10.9% [at 11.4 µM].
`O=C(Cn1cnc2ccccc2c1=O)Nc1nnc(SCc2ccccc2)s1`: the AC50 was 15.8 µM (active).
`O=C(c1cnccn1)N1CCC2(CC1)CN(C(c1ccccc1)c1ccccc1)C2`: the “activity, negative = inhibition” value is -22.3%.
Turning to `CCOC(=O)c1c(NC(=O)c2c(C)noc2C)sc2c1CCCCC2`, the “activity, negative = inhibition” value was -4.88%.
For `Cc1cccc(NC(=O)CCSc2nc(C)cc(C)n2)c1`, the AC50 is 4.47 µM (active).
On the same count and under the same terms, as for `COc1ccccc1CNCC(O)(c1ccc(Cl)cc1)c1ccc(Cl)cc1`, the figure is 2.82 µM (active).
Consider `CC(C)CNC(=O)c1ccc(COc2ccc(Cl)cc2Cl)o1`, for which the AC50 was 10 µM (active).
Take `CCc1ccc2c(c1)cc(CN(C(=S)Nc1cccc(C)c1)C1CC1)c1nnnn12`: the AC50 is 2.24 µM (active).
On to `O=C(c1ccc(Oc2ccc(C(F)(F)F)cn2)cc1)N1CCN(c2ccccc2)CC1`, for which the AC50 is 10 µM (active).
For the compound `COc1ccc(OC)c2[nH]c(=O)c(CCNC(=O)COc3ccccc3)cc12`, the AC50 is 14.1 µM (active).
Same read-out and setting: as for `CCn1c(C)c(C)c2cc(C(=O)Nc3cccc(Cl)c3)ccc21`, the figure is 7.08 µM (active).
For `CN(c1ccc(C(=O)NC2CC3CCC2C3)cc1)S(C)(=O)=O` (centres undefined), the “activity, negative = inhibition” value is -6.32%.
As to `O=C(Nc1ccnc(-c2cccnc2)n1)c1cccc(Cl)c1Cl`, the AC50 is 2.82 µM (active).
For `C=CCOC(=O)/C(=C\c1cccc2ccccc12)NC(=O)c1ccccc1`, the AC50 was 0.398 µM (active).
Same read-out and setting: as for `Fc1ccc(-c2cn3cc(C(F)(F)F)cc(Cl)c3n2)cc1`, the figure is 10 µM (active).
For `Cn1cccc1C(=O)N1CCC2(CCN(C(=O)Nc3cccc(F)c3)CC2)CC1`, the “activity, negative = inhibition” value was -21.4%.
For the compound `COc1cc(C2C(C#N)=C(N)N(Nc3ccccc3)C3=C2C(=O)CC(C)(C)C3)ccc1OCc1cccc(F)c1` (centres undefined), the AC50 was 7.08 µM (active).
`CCCCc1n[nH]c2c1/C(=N/O)CC(c1ccccc1)C2` (centres undefined): the AC50 was 0.447 µM (active).
With `O=C(CCN1CCN(c2ccccc2F)CC1)Nc1ccccc1F`, the AC50 is 4.47 µM (active).
Consider `OCCN=c1cc(-c2ccccc2)oc2ccc(Cl)cc12`, for which the AC50 is 1.58 µM (active).
For the compound `CCOC(=O)c1ccccc1OCc1cc(/C=N/n2cnnc2)ccc1OC`, the AC50 was 0.794 µM (active).
In the case of `O=c1onc2cnc3ccccc3n12`, the “activity, negative = inhibition” value was -36.2%.
As for `NCCSC[C@H](N)C(=O)O`, the activity, negative = inhibition is -6.06% [at 11.4 µM].
For the compound `CC(=O)Nc1ccc(NC2=Nc3ccccc3N3C2=Nc2c(c(C)nn2-c2ccccc2)C3c2ccccc2)cc1` (centres undefined), the AC50 was 2 µM (active).
On the same count and under the same terms, under `O=c1cc(-c2ccccc2)oc2cc(O)cc(O)c12` stands 0.794 µM (active); under `O=c1c(-c2cccs2)nc2cncnc2n1Cc1ccc(F)cc1`, 7.94 µM (active); under `CN(C)S(=O)(=O)Oc1cccc(C(=O)Nc2ccc(Cl)c(Cl)c2)c1`, 3.98 µM (active).
For the compound `Cc1ccccc1-n1nc2c(c1NC(=O)c1c(-c3ccccc3Cl)noc1C)CSC2`, the AC50 is 11.2 µM (active).
In the case of `Cc1ccccc1CSc1nsc(N)n1`, the AC50 is 11.2 µM (active).
As to `CC(C)[C@H](NC(=O)OC(C)(C)C)[C@@H](O)CC(=O)C(C)(C)C`, the activity, negative = inhibition is -18.4% [at 11.4 µM].
Regarding `CCOC(=O)C(NC(C)=O)C(OC(C)=O)c1cccc(N(CCO)CCO)c1` (centres undefined), the “activity, negative = inhibition” value was -8.77%.
For the compound `NS(=O)(=O)c1cccc2c1c([N+](=O)[O-])cc1[nH]c(=O)c(=O)[nH]c12`, the “activity, negative = inhibition” value is 29.6%.
`C=C(NC(=O)C(=C)NC(=O)c1csc(C2=N[C@@H]3c4csc(n4)[C@@H]4NC(=O)c5csc(n5)[C@@H]([C@](C)(O)[C@H](C)O)NC(=O)[C@@H]5CSC(=N5)/C(=C/C)NC(=O)[C@@H]([C@H](C)O)NC(=O)c5csc(n5)[C@]3(CC2)NC(=O)[C@@H](C)NC(=O)C(=C)NC(=O)[C@@H](C)NC(=O)[C@@H]([C@@H](C)CC)N[C@H]2C=Cc3c([C@H](C)O)cc(nc3[C@@H]2O)C(=O)O[C@H]4C)n1)C(N)=O`: the activity, negative = inhibition was 15.8% [at 25.6 µM].
`CCC/C=C(\CCC)C(NS(=O)(=O)c1ccc(C(F)(F)F)cc1)c1ccc(-c2ccccc2)cc1` (centres undefined): the AC50 is 7.94 µM (active).
Turning to `O=C(c1ccc2c(=O)n(CC3CCCO3)c(=S)[nH]c2c1)N1CCN(c2ccccc2)CC1` (centres undefined), the AC50 was 11.2 µM (active).
With `O=C(Oc1ccccc1)N1CCC[C@@]2(CCN(c3ccncc3)C2)C1`, the AC50 was 5.01 µM (active).
As to `COCCCNC(=O)CN(c1ccc(OC)cc1)S(=O)(=O)c1ccc(NC(C)=O)cc1`, the AC50 is 15.8 µM (active).
Take `CCOC(=O)N/N=C1/C[C@@H](O)[C@@H](O)[C@@H]2[C@@H]3C(=O)N(C4CCCCC4)C(=O)[C@H]3CC[C@H]12`: the activity, negative = inhibition is 9.98% [at 11.4 µM].
